Compounds with a hit are over-represented: about 5.4% of the library has one in this group of screens.
Gal4-VP16 FLuc: counter-screen for ROR gamma inhibitors: Gal4-VP16 reporter. AID 2546. Potency, µM (top dose mostly 53.6 µM), most hits filed as inhibitors. Drosophila S2 Gal4-VP16 UAS-luciferase, luminescence, 20 h. 310,000 tested, 3.5% active;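 also: Gal4-VP16 expression switched on by copper sulfate through the metallothionein promoter; nearly all actives have a fitted effect of over 50% in size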
Six1-Eya2 inh: Six1/Eya2 interaction inhibition. Q15475+O00167. AlphaScreen GST-Six1/His-Eya2 binding, biochemical; active compounds read low. activity change, % (concentration not given with the values). 360,000 tested, 0.56% active; in the data active = activity change below about -65%; inconclusive = mostly about -30% to -63%
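AlphaScreen with GST-Six1 and His-Eya2 (5X mix: 250 nM and 500 nM), glutathione donor and nickel acceptor beads; buffer 50 mM Tris pH 8.0, 300 mM NaCl, 1 mM TCEP; 1 h at 37 C in the dark.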
RORg inh: inhibitors of mouse ROR gamma transcriptional activity; P51450; Drosophila S2 Gal4-RORgamma UAS-luciferase reporter, 20 h; Potency, µM (highest dose often 53.6 µM), hits mostly inhibitors; 310,000 tested, 5.4% active; AID 2551; also: nearly all actives have a fitted effect of over 60% in size
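Stably transfected Drosophila Schneider cells are the test system, with ROR gamma fused to Gal4 and luciferase under UAS control; luminescence is read after 20 hr of 700 uM copper sulfate induction at ambient temperature.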
CtBP-E1A inh: inhibitors of CtBP/E1A interaction. AlphaScreen GST-E1A/His-CtBP binding, 1536-well; active compounds read low. activity change, % (concentration not given with the values). 340,000 tested, 0.49% active; in the data active = activity change below about -65%; inconclusive = mostly about -30% to -63%
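Protein mix (5X: 125 nM each GST-E1A, His-CtBP) was incubated with pinned compound 2 h at 37 deg C in dark, in 50 mM Tris pH 8.0 buffer with 300 mM NaCl. Glutathione donor and nickel acceptor beads followed; AlphaScreen signal read after 1 h.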
p53 reactivator: mutant p53 re-activation in reporter cells; H1299 p53-A138V BP100-luciferase reporter, luminescence, 24 h; AID 504706; 320,000 tested, 0.063% active; Potency, µM (top dose mostly 92.2 µM), usual class: activators; also: nearly all actives have a fitted effect of over 45% in size
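H1299 (p53-null), stable ts p53-A138V + BP100-Luc; 1000 cells/well, Opti-MEM/10% FBS; cpd 4 pt, 1:5; 24 h, 37 deg C, 5% CO2; detection reagent 10 min RT; luminescence.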
Numbers stand for hits; 0 = inactive; ? = inconclusive; - = no result given; [ ] = dose if it differs, or a comment. Unless noted, calls follow the shape of the dose curve; as a rule, active = well fitted curve in the direction sought with a large enough effect; inconclusive = small, poorly fitted or top-dose-only effect, or another doubt; inactive = no such curve, though single readings can be large; an effect the other way counts as inactive or inconclusive.

SMILES	Gal4-VP16 FLuc	Six1-Eya2 inh	RORg inh	CtBP-E1A inh	p53 reactivator
COc1ccccc1-c1cc(C(F)(F)F)nc(S(C)(=O)=O)n1	7.1µM	0	4µM	0	0
O=[N+]([O-])c1c(Nc2cccc(O)c2)cc(Cl)c2nonc12	?	?	0[1.91 µM]	0	-
S=c1[nH]nc(-c2cccs2)n1/N=C/c1c(Cl)cccc1Cl	0	0	11.2µM	0	0
O=C(NN=Cc1ccccc1Cl)c1ccc([N+](=O)[O-])cc1	-	0	-	0	-
OCCCN1CNC(=S)NC1	-	0	-	0	-
COc1cccc(CNC(=O)C(=O)NCC2OCCCN2S(=O)(=O)c2cc(C)ccc2C)c1 (configuration not stated)	0	0	0	0	0
CN(Cc1ccco1)Cc1ccc(O)c2ncccc12	-	-	-	-	0
Nc1nc2c(ncn2C2OC(COC(=O)c3ccccc3)C(OC(=O)c3ccccc3)C2OC(=O)c2ccccc2)c(=O)[nH]1 (configuration not stated)	0	-	0	-	-
CC(=O)C1=C(C)NC(SCC(=O)c2ccccc2)=C(C#N)C1c1ccco1 (configuration not stated)	?	-	0	-	0
O=C(Cn1cnc2ccccc2c1=O)NCCC(=O)Nc1ccc(F)cc1	0	0	0	0	0
O=C(Nc1ccc(S(=O)(=O)Nc2ccc(F)cc2)cc1)c1ccc(CN2CCOCC2)cc1	?	0	?	0	0
COC(=O)c1ccc(-c2noc(CN3CCCCC3c3nccn3C)n2)cc1 (configuration not stated)	0	0	12.6µM	0	0
CN1CCN(c2ccc(S(=O)(=O)N3CCCCC3)cc2NC(=O)c2ccc3ccccc3c2)CC1	8.9µM	0	11µM	0	0
O=C(CCn1cnc(-c2ccccc2)c1-c1ccccc1)N/N=C/c1ccccc1O	2.82µM	0	?	0	?
CN1CCn2cnc(C(=O)N3CCN(c4ccccc4)CC3)c2C1=O	-	0	-	0	-
O=c1oc(C2(O)CCCCC2)cc2ccc(-c3ccc4[nH]ccc4c3)cc12	-	0	-	0	?
C=CCC(c1ccccc1)N(C(C)=O)c1ccco1 (configuration not stated)	0[10 µM]	0	0	0	0
CCCCCCCCC	0	-	0	-	-
CCCc1cc(=O)[nH]c(SCC(=O)c2cc(C)n(-c3cc(C)on3)c2C)n1	0	0	0	0	0
COc1ccccc1-c1nc(-c2ccccn2)no1	7.1µM	0	2.5µM	0	0
O=C(CCCCCNC(=O)c1ccccc1)C[N+](=O)[O-]	0	0	0	0	0
O=C(Nc1ccc(Oc2ccc3ccccc3c2)cc1)c1ccco1	10µM	0	0	0	0
COc1ccc(-n2c(=S)[nH]c3cc(C(=O)N4CCN(c5ccccc5)CC4)ccc3c2=O)c(OC)c1	12.6µM	0	?	0	0
COC(=O)C(C(=O)OC)C(C)C(C(=O)OC)C(=O)OC	0	0	0	0	0
COc1ccc(NC(=S)NNC(=O)COc2ccc(Cl)cc2Cl)cc1	0	0	?	0	0
SMILES	Gal4-VP16 FLuc	Six1-Eya2 inh	RORg inh	CtBP-E1A inh	p53 reactivator
Cc1ccc(NC(=O)N(Cc2nc3ccccc3c(=O)[nH]2)Cc2cccs2)cc1	0	0	?	0	0
Cn1c(=N)n(CC(=O)c2ccccc2)c2ccccc21	11µM	0	8.9µM	0	0
COc1cc(/C=N/N(C)c2ccccc2)ccc1O	0	?	0	?	?
C=CCNc1nc(NCCOC)c2sc(-c3ccccc3)cc2n1	-	0	-	0	-
C=C(C)C1CC=C(C)/C(=N\NC(=S)Nc2ccc(C)cc2)C1 (configuration not stated)	4.5µM	?	1.1µM	0	?
COc1ccc(N2C(=O)CC(N3CCC(O)(c4cccc(C(F)(F)F)c4)CC3)C2=O)cc1 (configuration not stated)	?	0	2.5µM	0	0
Cc1cc(C)n(CC(=O)N2c3ccccc3Sc3ccccc32)n1	0	0	7.08µM	0	0
COc1ccc(/C=N/n2c(-c3cccs3)n[nH]c2=S)cc1	?	0	2.82µM	0	0
O=C(Nc1nccs1)C1CC2CCC1C2 (configuration not stated)	0	0	7.9µM	0	0
CCCN(Cc1ccccc1)C(=S)Nc1ccc(C(C)=O)cc1	10µM	0	4.47µM	0	0
O=S1(=O)c2ccc(Br)cc2N2CCC[C@@H]2CN1Cc1ccccc1	-	0	-	0	0
Cc1c(Cl)cccc1NS(=O)(=O)c1c(C(=O)N2CCOCC2)c(C)n(C)c1C	0	0	0	0	0
N#Cc1ccccc1NC(=O)CNc1ccc(Cl)c(C(F)(F)F)c1	11.2µM	0	?	0	0
COc1ccc(-c2nc(-c3ccccn3)no2)cc1	0.32µM	0	0.56µM	0	0
CCNC(=S)N1CCN(CCN2C(=O)c3cccc4cccc(c34)C2=O)CC1	0	0	0	0	0
C/C(=N\Nc1nc(-c2ccccn2)nc2ccccc12)c1ccc(F)cc1	1.12µM	0	0.126µM	-	0
O=C(NC(=S)NN1CCCCC1c1cccnc1)c1ccc(Br)cc1 (configuration not stated)	1.4µM	0	1.1µM	0	0
Cc1cc(-c2ccccc2)nc(N/N=C/c2ccc(O)cc2O)n1	0	?	?	?	0
COc1cc(/C=N/NC(=O)c2cccc([N+](=O)[O-])c2)ccc1OCc1ccc(C)cc1	0	0	2.5µM	0	0
Cc1cc(C=C2C(=O)c3ccccc3C2=O)c(C)n1-c1ccccc1	16µM	0	0.063µM	0	0
CN(C)c1ccc(C(=S)N2CCCCC2)cc1	0	0	11µM	0	0
C/C(=N\O)c1ccc(Cl)c(Cl)c1	0	0	0	0	0
CCC1=C2CC[C@H]3C(=O)N(CC)C(=O)[C@H]3[C@H]2[C@@]2(Cc3ccccc3)C(=O)N(CCOC)C(=O)N2C1=O	0	-	0	-	-
O=C(Nc1cccc2ccccc12)C1CCCC1	0	0	0	0	0
COC(=O)c1cc(=O)n(CCc2ccccc2)c(=Nc2ccc(F)cc2)s1	0	0	8.91µM	0	0
Cc1ccc(-n2ncc3c2CC(C)(C)CC3NC(=O)CCc2cccnc2)cc1 (configuration not stated)	0	0	0	0	0
CC(C)(C)c1ccc(OCC(=O)N/N=C/c2cc(Br)ccc2OC(=O)c2ccco2)cc1	1.3µM	0	0.25µM	0	0
Cc1sc2nc(COC(=O)c3c(F)cccc3F)[nH]c(=O)c2c1C	0	0	13µM	0	0
CCOC(=O)C1CCN(S(=O)(=O)c2ccc3c(c2)N(C(C)=O)CC(C)S3)CC1 (configuration not stated)	?	0	0	0	0
